SMILES strings stand for the structures. Calls of active or inactive are those of the source.

Assay [1] deals with Wnt5a (protein binding on small-molecule microarray). Description: small molecules binding Wnt5a protein – biophysical, small-molecule microarray, 635/667 nm fluorescence, primary screen (AID 1142).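 Note: fluorescence read at 667 nm with signal to noise per printed feature.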 As to conditions: 635 nm fluorescence, higher = more signal.
Assay [2] in a line: ATP-based viability of Huh7 replicon cells – cell-based, CellTiter-Glo luminescence, basal, 48 h, cytotoxicity control for HCV replication inhibitor project, primary screen (AID 1143).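 Note: Huh7 hepatoma cells carrying a hepatitis C replication reporter with no stimulus; test concentration not given here.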 As to conditions: higher = more signal, called active from +8 up or from −8 down. (In general: In antiviral work, replicon cells carry a viral genome segment that copies itself.)
The nature of assay [3]: basal CRE-LacZ reporter activity in PC12 – cell-based, unstimulated, primary screen (AID 1145). As to conditions: no forskolin, luminescence, 4.5 h, higher = more signal, called active from +8 up or from −8 down.
Assay [4] is described as follows: forskolin-driven CRE-LacZ activity in PC12 – cell-based, CRE-LacZ reporter, forskolin-stimulated, primary screen (AID 1146).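 Note: PC12 cells with 6xCRE LacZ reporter stimulated by forskolin 10 µM; beta-galactosidase reporter signal reflecting CREB driven transcription.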 As to conditions: luminescence, 4.5 h, higher = more signal, called active from +8 up or from −8 down.
Assay [5] has as its target Streptavidin (Streptomyces avidinii) (UniProt P22629). Description: compounds binding control protein streptavidin – biophysical, small-molecule microarray, 635/667 nm fluorescence, artefact control for SMM compound annotation, primary screen (AID 1147).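 Note: signal reflects streptavidin binding to arrayed compounds as a control protein.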 As to conditions: higher = more signal.
Assay [6] is described as follows: probe aInhba binding on compound microarray – biochemical, small-molecule microarray, 635/667 nm fluorescence, primary screen (AID 1148).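 Note: score merges 667nm spot fluorescence with signal-to-noise for antibody binding to printed compounds.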 As to conditions: higher = more signal.
Assay [7] addresses Torsin-1A (Homo sapiens) (UniProt O14656). Kind of assay: TOR1A wild-type binding on microarray – cell lysate, small-molecule microarray, lysate, 635/667 nm, primary screen (AID 1149). As to conditions: COS7 hTOR1A-WT lysate, 635 nm fluorescence, higher = more signal.
Assay [8] has the same target. Kind of assay: torsin A mutant lysate binding on microarrays – cell lysate, small-molecule microarray, COS7 lysate, 635/667 nm fluorescence, primary screen (AID 1150).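 Note: score pools 667 nm emission and signal to noise measuring lysate protein binding.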 As to conditions: COS7 hTOR1A mutant lysate, 635 nm fluorescence, higher = more signal.
Assay [9] deals with Sonic hedgehog protein (Shh). Kind of assay: Sonic hedgehog microarray binding compounds – biochemical, small-molecule microarray, 635/667 nm fluorescence, primary screen (AID 1151).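 Note: Shh protein binding to compounds spotted on small-molecule microarray slides; score combines spot fluorescence intensity with signal-to-noise across triplicate slides.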 As to conditions: 635 nm fluorescence, higher = more signal.
Assay [10] is described as follows: optical density shifts of acrAB sulA E. coli – strain DRC41, OD650, 48 h, E. coli filamentation inducer project, primary screen (AID 1152).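 Note: E. coli MC1000 strain DRC41 lacking acrAB efflux pump and sulA.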 As to conditions: higher = more signal, called active from +8 up or from −8 down.
Assay [11] can be described thus: probe aLefty1 binding on compound microarray – biochemical, small-molecule microarray, 635/667 nm fluorescence, primary screen (AID 1153).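 Note: score merges spot fluorescence with signal-to-noise ratio from the scanned slide images.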 As to conditions: higher = more signal.
A short description of assay [12]: plasmodial surface anion channel blockers, osmotic lysis – cell-based, P. falciparum Indochina, OD700, 1 h, primary screen (AID 1154). As to conditions: P. falciparum Indochina infected RBC osmotic lysis, higher = more signal, called active from +8 up or from −8 down.
A short description of assay [13]: plasmodial surface anion channel blockers, osmotic lysis – cell-based, P. falciparum Indochina, OD700, 2 h, primary screen (AID 1155).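 Note: lysis reports solute entry through the parasite surface anion channel PSAC.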 As to conditions: P. falciparum Indochina infected erythrocytes, higher = more signal, called active from +8 up or from −8 down.
A short description of assay [14]: changes in parasitized red cell lysis, either direction – P. falciparum Indochina, OD700, 3 h, PSAC antagonist project, primary screen (AID 1156). As to conditions: P. falciparum-infected erythrocytes, osmotic lysis, higher = more signal, called active from +8 up or from −8 down.
Assay [15] in a line: plasmodial surface anion channel blockers, osmotic lysis – cell-based, P. falciparum Indochina, OD700, 18 h, primary screen (AID 1157). As to conditions: P. falciparum Indochina infected erythrocytes, osmotic lysis OD700, 18 h; higher = more signal, called active from +8 up or from −8 down.
Assay [16] in a line: S6 kinase pathway phospho-S6 level changes – cell-based, A549, cytoblot, luminescence, serum-stimulated, primary screen (AID 1158).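 Note: serum-stimulated A549 lung adenocarcinoma cells; signal is phosphorylated S6 detected by cytoblot immunostaining with HRP secondary.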 As to conditions: 5 h, higher = more signal.
The target in assay [17] is NADPH oxidase 2 (Homo sapiens) (UniProt P04839). Kind of assay: compounds shifting NOX2 Amplex Red fluorescence – cell-based, HEK293-NOX2, PMA-stimulated, NOX inhibitor project, primary screen (AID 1159). Note: test concentration not given here. As to conditions: 45 min, higher = more signal, called active from +8 up or from −8 down.
NADPH oxidase 2 (Homo sapiens), sequence (P04839 whole entry, looked up): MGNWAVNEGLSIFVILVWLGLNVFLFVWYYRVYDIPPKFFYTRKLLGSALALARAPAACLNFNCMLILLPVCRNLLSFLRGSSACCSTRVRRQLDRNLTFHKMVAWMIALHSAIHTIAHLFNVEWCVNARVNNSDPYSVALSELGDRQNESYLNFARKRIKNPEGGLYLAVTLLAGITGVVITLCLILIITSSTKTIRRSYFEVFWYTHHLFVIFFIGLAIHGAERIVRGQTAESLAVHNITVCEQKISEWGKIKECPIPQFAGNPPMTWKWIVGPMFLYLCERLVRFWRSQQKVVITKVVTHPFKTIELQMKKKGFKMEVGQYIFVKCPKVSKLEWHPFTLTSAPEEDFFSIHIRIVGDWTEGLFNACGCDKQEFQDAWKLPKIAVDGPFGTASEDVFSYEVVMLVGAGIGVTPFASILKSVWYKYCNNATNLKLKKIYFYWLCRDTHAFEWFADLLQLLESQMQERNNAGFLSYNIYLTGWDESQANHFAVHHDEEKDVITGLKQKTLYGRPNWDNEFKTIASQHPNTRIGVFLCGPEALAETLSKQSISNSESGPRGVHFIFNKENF
Assay [18] concerns the target NADPH oxidase 4 (Homo sapiens) (UniProt Q9NPH5). Kind of assay: compounds shifting NOX4 Amplex Red fluorescence – cell-based, HEK293-NOX4, tetracycline-induced, NOX inhibitor project, primary screen (AID 1160). As to conditions: HEK293-NOX4, Amplex Red H2O2 fluorescence, 45 min; higher = more signal, called active from +8 up or from −8 down.
Assay [19] has as its target NADPH oxidase 5 (Homo sapiens) (UniProt Q96PH1). Description: compounds shifting NOX5 Amplex Red fluorescence – cell-based, HEK293-NOX5, NOX inhibitor project, primary screen (AID 1161). As to conditions: HEK293-NOX5, ionomycin, 45 min, higher = more signal.

NADPH oxidase 4 (Homo sapiens), sequence (Q9NPH5 whole entry, looked up): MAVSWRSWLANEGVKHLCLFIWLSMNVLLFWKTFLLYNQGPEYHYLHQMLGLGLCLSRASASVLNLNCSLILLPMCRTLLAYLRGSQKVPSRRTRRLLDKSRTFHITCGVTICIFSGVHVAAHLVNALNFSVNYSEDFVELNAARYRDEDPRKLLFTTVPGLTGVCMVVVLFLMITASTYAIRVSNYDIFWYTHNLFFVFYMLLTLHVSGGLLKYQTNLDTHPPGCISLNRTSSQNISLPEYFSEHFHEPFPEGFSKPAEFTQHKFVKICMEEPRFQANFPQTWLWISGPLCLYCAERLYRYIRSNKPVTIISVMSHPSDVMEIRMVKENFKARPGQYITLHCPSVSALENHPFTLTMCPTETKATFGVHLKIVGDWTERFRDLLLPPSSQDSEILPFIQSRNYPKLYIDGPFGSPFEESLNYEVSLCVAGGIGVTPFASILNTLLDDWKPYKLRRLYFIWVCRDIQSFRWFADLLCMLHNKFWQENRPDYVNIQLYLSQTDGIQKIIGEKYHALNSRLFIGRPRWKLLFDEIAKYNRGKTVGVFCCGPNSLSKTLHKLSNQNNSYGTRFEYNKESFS
Streptavidin (Streptomyces avidinii), sequence (P22629 whole entry, looked up): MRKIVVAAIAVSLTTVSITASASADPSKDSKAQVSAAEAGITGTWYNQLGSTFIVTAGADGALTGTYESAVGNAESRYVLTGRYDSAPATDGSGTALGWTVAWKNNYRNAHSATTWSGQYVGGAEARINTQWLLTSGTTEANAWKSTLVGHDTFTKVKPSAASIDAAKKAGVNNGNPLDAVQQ
Torsin-1A (Homo sapiens), sequence (O14656 whole entry, looked up): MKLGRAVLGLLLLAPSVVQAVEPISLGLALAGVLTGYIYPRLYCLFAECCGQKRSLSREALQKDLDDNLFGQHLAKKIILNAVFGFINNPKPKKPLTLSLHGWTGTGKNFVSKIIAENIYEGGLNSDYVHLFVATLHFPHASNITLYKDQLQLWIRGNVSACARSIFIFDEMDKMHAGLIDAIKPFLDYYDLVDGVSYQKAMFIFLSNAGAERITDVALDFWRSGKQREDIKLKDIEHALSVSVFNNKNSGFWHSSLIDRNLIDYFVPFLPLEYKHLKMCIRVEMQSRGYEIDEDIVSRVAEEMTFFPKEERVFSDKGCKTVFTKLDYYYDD
NADPH oxidase 5 (Homo sapiens), sequence (Q96PH1 whole entry, looked up): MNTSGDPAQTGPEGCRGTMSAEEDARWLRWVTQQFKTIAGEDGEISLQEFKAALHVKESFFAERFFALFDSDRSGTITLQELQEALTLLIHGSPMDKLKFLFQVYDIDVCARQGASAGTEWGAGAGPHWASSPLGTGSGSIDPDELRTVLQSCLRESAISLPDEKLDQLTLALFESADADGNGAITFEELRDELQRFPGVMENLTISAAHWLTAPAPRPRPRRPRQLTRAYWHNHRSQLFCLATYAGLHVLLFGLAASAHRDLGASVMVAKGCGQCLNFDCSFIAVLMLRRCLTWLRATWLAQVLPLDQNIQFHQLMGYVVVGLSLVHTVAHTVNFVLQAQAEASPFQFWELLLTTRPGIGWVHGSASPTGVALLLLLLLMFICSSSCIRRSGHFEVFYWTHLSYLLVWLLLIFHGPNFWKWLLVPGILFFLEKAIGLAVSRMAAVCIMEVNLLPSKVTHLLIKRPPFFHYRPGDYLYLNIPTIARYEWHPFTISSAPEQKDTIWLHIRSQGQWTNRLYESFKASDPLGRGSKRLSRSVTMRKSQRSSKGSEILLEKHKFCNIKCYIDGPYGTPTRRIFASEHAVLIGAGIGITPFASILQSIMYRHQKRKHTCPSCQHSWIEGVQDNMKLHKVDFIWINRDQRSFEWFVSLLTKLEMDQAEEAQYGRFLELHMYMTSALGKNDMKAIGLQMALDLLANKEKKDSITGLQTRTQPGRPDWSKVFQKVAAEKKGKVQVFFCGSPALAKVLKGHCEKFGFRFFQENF

As for `C=C[C@H](OC)[C@@H](OC(=O)Nc1ccc(SC)cc1)c1ccc(OC)c(O)c1`, the composite z-score in assay [1] is -0.29; in assay [5], -1.28; in assay [6] it was -0.128; with Torsin-1A (Homo sapiens) [7], -0.678; in the assay with Torsin-1A (Homo sapiens) [8], 0.157; in assay [9], 0.417. Besides, in [11], the composite z-score was determined as 0.0004. Besides, the z-score in assay [2] is -0.0203 (inactive); in assay [3] it was -0.113 (inactive); in assay [4], -1.26 (inactive); in [10], 2 (inactive); in [12] it was 18.9 (active); in [13] it was 2.11 (inactive). The z-score was -0.454 (inactive) in [14]; -1.02 (inactive) in assay [15]; 0.738 in assay [16]; -2.57 (inactive) in assay [17]; -1.35 (inactive) in [18]; -0.943 in assay [19].

Regarding `CC(C)(C)OC(=O)CC[C@]1(C(=O)NCCN2CCOCC2)N=C(c2ccc(OCCCO)cc2)O[C@H]1c1ccccc1CN=[N+]=[N-]`, the composite z-score in assay [1] is 0.358; in assay [5], 0.225; in assay [6], 0.0386; in the assay with Torsin-1A (Homo sapiens) [7] it was 0.474; with Torsin-1A (Homo sapiens) [8] it was 1.06; in [9], -0.577. The composite z-score in [11] is -0.0162. Moreover, the z-score in assay [2] is -1.11 (inactive); in [3], 1.57 (inactive); in assay [4] it was -1.79 (inactive); in [10], 1.66 (inactive); in [12] it was 9.62 (active); in assay [13], 0.121 (inactive). In addition, the z-score was 0.434 (inactive) in assay [14]; -1.81 (inactive) in assay [15]; 1.04 in assay [16]; 1.06 (inactive) in [17]; 0.755 (inactive) in assay [18]; 0.699 in assay [19].

`COc1cc(CO)cc(I)c1O[C@H]1C=C(C(=O)NCCO)C[C@@H](NCCc2c[nH]c3ccccc23)[C@@H]1O`: the composite z-score in assay [1] is 0.241; in [5], 0.0072; in assay [6], -0.0954; with Torsin-1A (Homo sapiens) [7], 0.75; with Torsin-1A (Homo sapiens) [8], 0.237; in [9] it was 0.888. In addition, the composite z-score in assay [11] was 0.335. Moreover, the z-score in [2] is -3.34 (inactive); in assay [3], 2.29 (inactive); in assay [4], -2.33 (inactive); in assay [10] it was 0.878 (inactive); in assay [12] it was 11.3 (active); in assay [13], 0.928 (inactive). The z-score in assay [14] is 1.22 (inactive); in assay [15] it was -0.869 (inactive); in assay [16] it was 2.21; in assay [17] it was -0.912 (inactive); in assay [18], -1.4 (inactive); in [19], -0.447.

For `Cc1ccc(S(=O)(=O)N[C@H]2COC(=O)CC=C[C@H](C)COC(=O)N[C@@H](C)C(=O)CC=C[C@@H]2C)cc1`, the composite z-score was 0.177 in assay [1]; -0.184 in assay [5]; -0.142 in assay [6]; 0.771 with Torsin-1A (Homo sapiens) [7]; 0.555 in the assay with Torsin-1A (Homo sapiens) [8]; 1.01 in assay [9]. The molecule further returned a composite z-score in [11] of -0.191. Moreover, the z-score in assay [2] was -1.67 (inactive); in assay [3] it was 1.6 (inactive); in [4], -0.933 (inactive); in assay [10], 0.0157 (inactive); in assay [12], 1.3 (inactive); in [13] it was 0.678 (inactive). Moreover, the z-score is 1.1 (inactive) in assay [14]; 0.451 (inactive) in [15]; 1.87 in assay [16]; 0.142 (inactive) in assay [17]; -1.45 (inactive) in assay [18]; -0.213 in assay [19].

In the case of `O=C(NCC(O)CO)[C@]1(Cc2ccccc2)N=C(c2ccc(OCCCO)cc2)O[C@@H]1c1ccccc1` (stereo partly drawn), the composite z-score in assay [1] was 0.454; in assay [5], 1.38; in [6], 0.633; with Torsin-1A (Homo sapiens) [7], 0.379; in the assay with Torsin-1A (Homo sapiens) [8], 1.81; in assay [9], -0.617. In addition, the composite z-score in assay [11] worked out at 1.39. Further, the z-score in [2] was -3.91 (inactive); in assay [3] it was 0.171 (inactive); in assay [4] it was -1.08 (inactive); in [10], 0.738 (inactive); in assay [12], 25.1 (active); in assay [13], 12 (active). Also, the z-score in [14] was 0.267 (inactive); in assay [15] it was 0.35 (inactive); in [16], 0.807; in [17], 0.489 (inactive); in assay [18] it was 1.68 (inactive); in assay [19] it was 1.7.

With `COc1ccc([Si](C)(C)[C@H]2[C@H](CC(=O)N3Cc4ccccc4C[C@H]3CO)O[C@@]3(C(=O)N(Cc4cccc(N5CCOC5=O)c4)c4ccccc43)[C@@H]2C)cc1`, the composite z-score amounted to 0.341 in assay [1]; 0.0303 in [5]; 0.0086 in [6]; 0.287 in the assay with Torsin-1A (Homo sapiens) [7]; 0.383 in the assay with Torsin-1A (Homo sapiens) [8]; 1.37 in assay [9]. Moreover, the composite z-score in assay [11] was -0.012. The z-score in assay [2] is -3.32 (inactive); in [3], 5.51 (inactive); in assay [4] it was -1.25 (inactive); in [10], 0.666 (inactive); in assay [12], 4.02 (inactive); in assay [13] it was 1.09 (inactive). For the same molecule, the z-score is 0.739 (inactive) in assay [14]; 0.771 (inactive) in assay [15]; 2.73 in [16]; -1.14 (inactive) in assay [17]; 0.916 (inactive) in [18]; -1.09 in [19].

With `CO[C@@H]1COC(=O)CC=C[C@H](C)COC(=O)[C@H](Cc2ccccc2)NC(=O)CC=C[C@H]1C`, the composite z-score in [1] is -0.108; in assay [5], -0.457; in assay [6] it was -0.438; with Torsin-1A (Homo sapiens) [7], 1.46; in the assay with Torsin-1A (Homo sapiens) [8] it was 0.793; in assay [9], 1.73. Also, the composite z-score in assay [11] was -0.358. For the same molecule, the z-score was -0.87 (inactive) in assay [2]; -0.202 (inactive) in assay [3]; -1.63 (inactive) in assay [4]; 0.106 (inactive) in assay [10]; -0.0544 (inactive) in assay [12]; -0.866 (inactive) in assay [13]. Moreover, the z-score in assay [14] was -0.295 (inactive); in [15] it was -1.49 (inactive); in [16], 0.681; in [17] it was -0.486 (inactive); in assay [18] it was 0.845 (inactive); in [19], 0.528.

For the origin of these results see PubChem BioAssay.
